This passage reports outcome, activation and Potency results from PubChem BioAssay (NCATS).

The target in experiment [1] is Guanine nucleotide-binding protein G(i) subunit alpha-1 (Homo sapiens) (UniProt P63096). In words: qHTS Assay for Inhibitors of RGS12 GoLoco Motif Activity (Green Fluorophore) (AID 879).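 Further: 0% = labeled peptide with Gαi1 and full inhibition = labeled peptide alone without protein; negative values mean loss of peptide binding seen as reduced polarization.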 In a few lines: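 A drop in FITC polarization marked displacement of the FITC-tagged RGS12 GoLoco peptide (10 nM) from Gαi1 (50 nM). Compounds were incubated 10 min at room temperature in Tris pH 7.5 buffer containing 150 mM NaCl, 0.1 mM GDP and 0.05% NP40; unlabeled peptide titration served as control.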
In general terms: qHTS replaces the single test concentration by a dilution series.

The nature of experiment [2]: qHTS Assay for Identification of Small Molecule Agonists for Thrombopoietin (TPO) Signaling Pathway (AID 917). Further: on the % scale 0 is the no-effect control and ±100 the full control effect. In a few lines: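 Cell-based luciferase reporter screen. Mouse Ba/F3 line stably expressing human TPO receptor; IL-3 removed overnight before plating. Co-treatment with compound and EC50 TPO (26 pM), 24 hrs at 37 C, then luminescence.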
Experiment [3] is described as follows: Cell Viability - Mesenchymal (AID 546).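 Further: cells exposed to compound for 40 hours before reading; 0% = DMSO only and -100% = 100 µM tamoxifen.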 In a few lines:
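In this qHTS cytotoxicity format, glomerulus-derived human mesenchymal kidney cells received compound for 40 hr, then luciferase-based ATP quantitation. Concentration-response data were fitted with the Hill equation.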

A short description of experiment [4]: Cellular Toxicity (caspase-3) HepG2 (AID 654).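 Further: cells exposed to compound for 16 hours before reading; 0% = DMSO alone and 100% = caspase signal from 100 µM tamoxifen.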 In a few lines:
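Caspase 3/7 activation in HepG2 is measured as rising luminescence after a 16 hr treatment at 37 °C. Values are scaled between DMSO basal and 100 uM tamoxifen, and AC50 is fitted with the Hill equation.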

Experiment [5] in a line: Cellular Toxicity (caspase-3) Jurkat (AID 655).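 Further: cells exposed to compound for 16 h at 37 °C before reading.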 In a few lines: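 5000 Jurkat cells/well; compound 16 hr, 37 °C; Caspase-Glo 3/7 added, 20 min RT; luminescence read. Norm: DMSO = 0%, tamoxifen 100 uM = 100%. AC50, Hill model.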
The nature of experiment [6]: Cellular Toxicity (caspase-3) HUV-EC-C (AID 656).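 Further: 0% = DMSO basal and 100% = 100 µM tamoxifen.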 In a few lines:
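qHTS; HUV-EC-C, 1000 cells/well; 5 hr settle, 16 hr cmpd, 37°C; Caspase-Glo 3/7, 20 min RT; luminescence. Norm: DMSO = 0%, tamoxifen 100 uM = 100%. Hill-fit AC50.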

The nature of experiment [7]: Cellular Toxicity (caspase-3) BJ (AID 658).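 Further: 0% = DMSO basal and 100% = 10 µM staurosporine.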 The method, boiled down: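 Plated BJ cells (1000/well) rested 5 hr, received compound for 16 hr at 37 °C, then Caspase-Glo 3/7 reagent for 1 hr at room temperature before luminescence reading.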
The nature of experiment [8]: Cellular Toxicity (caspase-3) Mesangial (AID 660).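 Further: combined caspase 3 and 7 activity read by Caspase-Glo luminescence; cells exposed to compound for 16 h before the caspase read.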 The method, boiled down: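 Seed cells derived from normal human renal glomeruli, incubate 5 h, add compounds across concentrations and incubate 16 h at 37 °C. Caspase 3/7 activation is then quantified by luciferase light, with AC50 derived by Hill modeling.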
A short description of experiment [9]: Cellular Toxicity (caspase-3) H-4-II-E (AID 663).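 Further: cells exposed to compound for 16 hr before readout; 0% = DMSO basal and 100% = 100 µM tamoxifen.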 In a few lines: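 Caspase 3/7 activation measured in H-4-II-E cells in complete culture medium after 16 hr treatment at 37 °C, using luciferase-coupled substrate readout; AC50 values come from Hill-equation fits of normalized concentration-response data.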
Experiment [10] is described as follows: Cellular Toxicity (caspase-3) Hek293 (AID 664).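 Further: cells exposed to compound for 16 h at 37 °C before readout.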 In a few lines: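 qHTS, HEK293 (human embryonic kidney), 16 h cpd exposure in complete medium. Caspase-3/7 activation = luminescence increase; normalized to DMSO/100 uM tamoxifen; Hill-fit AC50.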
Experiment [11] is described as follows: Cellular Toxicity (caspase-3) N2a (AID 665).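 Further: compound exposure lasted 16 h at 37 °C before readout.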 In a few lines: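 Caspase-3/7 activation, measured as increased luminescence from aminoluciferin release, is quantified in mouse N2a cells exposed to compounds for 16 h. Values are normalized to DMSO and 10 uM staurosporine, with AC50 derived by Hill modelling.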
The nature of experiment [12]: Cellular Toxicity (caspase-3) NIH 3T3 (AID 666).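 Further: caspase signal read after 16 h compound exposure; 0% = DMSO basal and 100% = 100 µM tamoxifen stimulation.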 In a few lines: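 Cells were plated at 1000 per well and incubated 5 hr at 37°C, then compound was added for 16 hr. Caspase-Glo 3/7 reagent followed for 20 min at room temperature before luminescence was read.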
Experiment [13] in a line: Cellular Toxicity (caspase-3) Renal Proximal Tubule (AID 667).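 Further: cells exposed to compound for 16 hours at 37 °C before detection; 0% = DMSO basal and 100% = 10 µM staurosporine.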 The method, boiled down: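 AC50 derived by standard Hill fit of concentration-response data, normalized between DMSO basal and 10 uM staurosporine as 100% stimulation. Cells: primary rat kidney proximal tubule, 16 h treatment at 37 °C.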
Experiment [14] addresses Cytochrome P450 3A4 (Homo sapiens) (UniProt P08684). In words: qHTS Assay for Inhibitors and Substrates of Cytochrome P450 3A4 (AID 884). Further: series mostly up to about 57 µM; on the % scale 0 is the no-effect control and ±100 the full control effect; nearly all actives have a fitted effect of over 50% in size. In a few lines: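 Luminescent readout of luciferin produced by CYP3A4 (20 nM) dealkylation of Luciferin-PPXE, 25 uM (its KM). NADPH-driven reaction ran 60 min at RT after 10 min compound preincubation; data scaled to 57 uM ketoconazole as 100% inhibition.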

For experiment [15] the target is unchanged. Put plainly: qHTS Assay for Activators of Cytochrome P450 3A4 (AID 885). Further: nearly all actives have a fitted effect of over 65% in size. The method, boiled down: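 Luminescent readout of luciferin formed from 25 uM Luciferin-PPXE (KM level) by 20 nM CYP3A4 in 200 mM KPO4, with 60 min NADPH-driven reaction at room temperature after 10 min compound exposure. Ketoconazole (57 uM) defined 100% inhibition.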
Experiment [16] is described as follows: Confirmation and Secondary Assay for Modulators of Hemoglobin Beta Chain Splicing at IVS2 654 locus (AID 910).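 Further: per-well total GFP intensity by laser scanning cytometry after 2-day treatment; % of control where 0% means no effect.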 The method, boiled down: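 HeLa cells stably carrying EGFP interrupted by mutant beta-globin IVS2-654 intron (CMV-driven) were treated with compound for 2 days at 37C; corrected splicing was scored as total peak GFP intensity per well (488 nm excitation, 500-520 nm emission).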

A short description of experiment [17]: qHTS Assay for Identification of Small Molecule Agonists for Hypoxia Response Element Signaling Pathway (AID 914; active means well fitted activation curve with a large enough effect in the signal ratio, with a control signal flat, not every such curve was filed as active; the % refers to the signal ratio; further: % of control where 0% means no effect). Conditions: ME-180 (cervical carcinoma) HRE-bla reporter, beta-lactamase ratio, CoCl2, 17 h; hits give high values. The method, boiled down:
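In Opti-MEM containing 0.5% dialyzed FBS and 10 mM HEPES, ME-180 HRE-bla cells received a compound titration and EC50 CoCl2. They were incubated 17 hours, then CCF4-loaded 2.5 hours at room temperature before ratio reading.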

The target in experiment [18] is Cytochrome P450 2C9 (Homo sapiens) (UniProt P11712). In words: qHTS Assay for Inhibitors and Substrates of Cytochrome P450 2C9 (AID 883). Further: potency means the concentration at half of the fitted maximal effect; nearly all actives have a fitted effect of over 60% in size. In a few lines: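 CYP2C9 deoxyluciferin hydroxylation, 37C, 60 min with NADPH regeneration; 10nM enzyme, 100uM Luciferin-H (KM). Glo detection reagent stopped reaction; luminescence normalized to sulphaphenazole (57uM) full inhibition.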

Each structure is given as a SMILES string. Unmarked numbers belong to inactive results. Records with an inconclusive call do not appear. Calls of active or inactive are those of the source. Unless noted, the call rests on the fitted dose curve; in most records, active means well fitted curve in the direction sought with a large enough effect; inconclusive means small, poorly fitted or top-dose-only effect, or another doubt; inactive means no such curve, though single readings can be large; an effect the other way counts as inactive or inconclusive.

Sequence of Cytochrome P450 3A4 (Homo sapiens) (P08684 whole entry, looked up): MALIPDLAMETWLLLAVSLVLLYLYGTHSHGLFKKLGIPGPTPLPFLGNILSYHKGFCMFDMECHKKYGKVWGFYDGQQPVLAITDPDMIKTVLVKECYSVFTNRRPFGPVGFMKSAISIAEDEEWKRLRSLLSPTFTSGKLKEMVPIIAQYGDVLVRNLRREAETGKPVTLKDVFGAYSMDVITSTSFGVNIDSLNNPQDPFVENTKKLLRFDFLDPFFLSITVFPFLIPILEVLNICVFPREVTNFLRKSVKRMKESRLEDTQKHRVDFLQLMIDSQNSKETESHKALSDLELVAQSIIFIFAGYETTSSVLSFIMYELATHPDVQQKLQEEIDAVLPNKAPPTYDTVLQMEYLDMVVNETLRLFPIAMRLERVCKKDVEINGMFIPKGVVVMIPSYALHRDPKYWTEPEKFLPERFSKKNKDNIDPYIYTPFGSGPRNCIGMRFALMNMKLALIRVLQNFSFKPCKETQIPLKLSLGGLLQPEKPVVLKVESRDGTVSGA
Sequence of Guanine nucleotide-binding protein G(i) subunit alpha-1 (Homo sapiens) (P63096 whole entry, looked up): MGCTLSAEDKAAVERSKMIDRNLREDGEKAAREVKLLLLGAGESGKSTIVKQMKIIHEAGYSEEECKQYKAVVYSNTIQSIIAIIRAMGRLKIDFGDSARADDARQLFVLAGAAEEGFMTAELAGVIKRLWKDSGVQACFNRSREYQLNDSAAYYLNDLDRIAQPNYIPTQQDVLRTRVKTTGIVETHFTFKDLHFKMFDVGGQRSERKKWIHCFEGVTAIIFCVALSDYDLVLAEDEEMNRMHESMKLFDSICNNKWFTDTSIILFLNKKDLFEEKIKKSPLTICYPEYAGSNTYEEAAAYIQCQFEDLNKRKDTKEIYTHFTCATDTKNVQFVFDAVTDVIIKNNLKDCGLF
Sequence of Cytochrome P450 2C9 (Homo sapiens) (P11712 whole entry, looked up): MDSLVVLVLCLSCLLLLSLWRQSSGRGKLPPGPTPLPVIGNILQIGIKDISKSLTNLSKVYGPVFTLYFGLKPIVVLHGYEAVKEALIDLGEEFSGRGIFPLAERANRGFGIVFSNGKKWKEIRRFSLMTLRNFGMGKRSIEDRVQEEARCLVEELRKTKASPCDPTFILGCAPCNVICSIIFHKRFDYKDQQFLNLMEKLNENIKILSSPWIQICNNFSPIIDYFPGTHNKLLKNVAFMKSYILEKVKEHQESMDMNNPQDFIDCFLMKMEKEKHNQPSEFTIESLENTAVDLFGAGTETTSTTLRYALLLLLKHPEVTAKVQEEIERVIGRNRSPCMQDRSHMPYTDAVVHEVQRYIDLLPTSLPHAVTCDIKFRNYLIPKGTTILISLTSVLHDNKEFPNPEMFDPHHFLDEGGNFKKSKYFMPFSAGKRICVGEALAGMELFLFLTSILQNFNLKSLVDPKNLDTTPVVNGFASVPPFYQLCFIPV

As for `NC(=O)CC[C@@H](N)C(=O)O`, the compound was called inactive in experiment [1] and in experiment [2].
In the case of `O=C1C(c2[nH]c3ccccc3c2O)=Nc2ccccc21`, the compound was called inactive in experiment [3], in experiment [4], in experiment [5], in [6], in [7] and in experiment [8]. The result in experiment [9], in experiment [10], in [11], in experiment [12], in experiment [13] and in experiment [14] was inactive.
As for `Cc1cc(C)nc(NS(=O)(=O)c2ccc(N)cc2)n1`, the compound was classed as inactive in experiment [3], in [4], in [5], in experiment [6], in experiment [7] and in [8]. Also, the outcome in experiment [9], in experiment [10], in experiment [11], in [12], in [13] and in experiment [15] was inactive. Further, the result in [16] was inactive. Moreover, the activation in experiment [17] is -4.03%.
With `CC(=O)OCC(COC(C)=O)OC(C)=O`, the outcome in experiment [3], in experiment [4], in experiment [5], in experiment [6], in [7] and in [8] was inactive. Also, the compound was classed as inactive in experiment [9], in experiment [10], in experiment [11], in experiment [12], in [13] and in experiment [14]. For the same compound, the call in experiment [16] was inactive.
On to `CCCCCC(N)=O`, for which the result in experiment [3], in [4], in experiment [5], in [6], in experiment [7] and in [8] was inactive. Besides, the call in [9], in [10], in experiment [11], in [12], in experiment [13] and in experiment [14] was inactive.
As to `CCN(CC)C(=O)c1cccc(C)c1`, the result in experiment [3], in experiment [4], in experiment [5], in experiment [6], in [7] and in experiment [8] was inactive. In addition, the outcome in [9], in experiment [10], in experiment [11], in experiment [12], in experiment [13] and in experiment [16] was inactive.
For `Nc1ccc(S(=O)(=O)c2ccc(N)cc2)cc1`, the outcome in experiment [3], in experiment [4], in [5], in experiment [6], in experiment [7] and in experiment [8] was inactive. Besides, the compound was classed as inactive in experiment [9], in experiment [10], in experiment [11], in experiment [12], in experiment [13] and in [16].
With `CCCC(O)C(CC)CO` (stereo unspecified), the call in [3], in experiment [4], in experiment [5], in experiment [6], in experiment [7] and in [8] was inactive. The compound was classed as inactive in [9], in experiment [10], in experiment [11], in experiment [12], in experiment [13] and in experiment [14].
For the compound `CC1CC(OC(=O)c2ccccc2O)CC(C)(C)C1` (stereo unspecified), the compound was called inactive in experiment [3], in experiment [4], in experiment [5], in [6], in experiment [7] and in experiment [8]. Moreover, the compound was classed as inactive in [9], in experiment [10], in experiment [11], in experiment [12], in [13] and in experiment [16].
Turning to `O=C(O)COC(=O)Cc1ccccc1Nc1c(Cl)cccc1Cl`, the Potency in [18] was 1580 nM (active). Also, the activation in [17] is -4.27%.
For `CC(=O)Nc1cccc(O)c1`, the result in experiment [3], in experiment [4], in experiment [5], in experiment [6], in [7] and in experiment [8] was inactive. Also, the compound was classed as inactive in experiment [9], in experiment [10], in experiment [11], in experiment [12], in experiment [13] and in [14]. Moreover, the compound was called inactive in experiment [16].
Regarding `NC(=O)NC1NC(=O)NC1=O` (stereo unspecified), the call in experiment [14] and in experiment [16] was inactive.
In the case of `CC(=O)NCc1c(I)c(NC(C)=O)c(I)c(C(=O)O)c1I`, the compound was called inactive in experiment [14] and in experiment [16].
Consider `CCCCCC(C)N` (stereo unspecified), for which the compound was classed as inactive in experiment [14] and in experiment [16].
For the compound `CC1CCc2cc(F)cc3c(=O)c(C(=O)O)cn1c23` (stereo unspecified), the compound was classed as inactive in experiment [14] and in experiment [16].
As for `C=CCNC(N)=S`, the outcome in [3], in experiment [4], in [5], in experiment [6], in [7] and in experiment [8] was inactive. The compound was classed as inactive in [9], in experiment [10], in experiment [11], in [12], in experiment [13] and in experiment [14].
With `CN1C(C)(C)CCCC1(C)C`, the compound was called inactive in experiment [1], in experiment [16] and in [2].
Turning to `O=C(O)c1ccccc1OP(=O)(O)O`, the compound was classed as inactive in [14] and in [16].
On to `Cc1c(N(C)C)c(=O)n(-c2ccccc2)n1C`, for which the compound was classed as inactive in [3], in [4], in experiment [5], in [6], in experiment [7] and in [8]. In addition, the compound was called inactive in [9], in experiment [10], in experiment [11], in experiment [12], in experiment [13] and in [14].
Take `COc1ccc2cc(CCC(C)=O)ccc2c1`: the call in [15] was inactive.
Same read-out and setting: as for `C=CCSCC1Nc2cc(Cl)c(S(N)(=O)=O)cc2S(=O)(=O)N1` (stereo unspecified), the entry is “inactive”.
Consider `CC(=O)N[C@@H](CC(C)C)C(=O)O`, for which the activation in experiment [17] is -5.35%.
